# Rab9 prom act: qHTS Assay for Rab9 Promoter Activators; Huh7 Rab9 promoter-luciferase reporter, luminescence, 24 h; Potency, µM (series often up to 9.22 µM), most hits filed as activators; 320,000 compounds, 2.8% hits; also: nearly all actives have a fitted effect of over 60% in size
#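 Luciferase signal after 10 min detection reagent at ambient indicates Rab9 promoter upregulation; stably transfected Huh7 cells were treated 24 h with compound in DMSO at 37 °C, 5% CO2.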
# FLuc modulator: qHTS profiling assay for firefly luciferase inhibitor/activator using purifed enzyme and Km concentrations of substrates (counterscreen for miR-21 project) | Luciferin 4-monooxygenase (Photinus pyralis), P08659 | purified FLuc, Km substrates, luminescence inhibition | Potency, µM (highest dose often 57.5 µM), most hits filed as inhibitors | 360,000 compounds, 6.9% hits | AID 588342, 2011; also: nearly all actives have a fitted effect of over 55% in size
# Target sequence (P08659 whole entry, looked up): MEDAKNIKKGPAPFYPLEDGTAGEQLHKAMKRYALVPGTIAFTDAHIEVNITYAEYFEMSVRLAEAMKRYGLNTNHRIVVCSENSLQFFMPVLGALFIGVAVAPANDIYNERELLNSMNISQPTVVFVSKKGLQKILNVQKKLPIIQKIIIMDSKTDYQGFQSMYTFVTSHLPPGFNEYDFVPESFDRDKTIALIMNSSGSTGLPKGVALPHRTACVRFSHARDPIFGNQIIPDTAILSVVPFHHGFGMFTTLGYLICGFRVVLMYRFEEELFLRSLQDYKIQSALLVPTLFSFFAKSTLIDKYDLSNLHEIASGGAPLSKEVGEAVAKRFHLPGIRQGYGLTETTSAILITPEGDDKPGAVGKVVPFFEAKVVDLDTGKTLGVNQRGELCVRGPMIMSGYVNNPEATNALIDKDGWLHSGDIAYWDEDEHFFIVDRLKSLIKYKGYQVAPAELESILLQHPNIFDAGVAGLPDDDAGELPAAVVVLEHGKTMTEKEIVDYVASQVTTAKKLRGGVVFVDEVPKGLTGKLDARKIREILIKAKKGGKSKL
#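 Biochemical qHTS of compounds, final roughly 60 µM downward over six points, against 10 nM purified firefly luciferase using Km concentrations of substrates (10 uM D-luciferin, 10 uM ATP) in Tris acetate pH 7.5 buffer; luminescence output.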
# SMN2 splice up: qHTS Assay for Enhancers of SMN2 Splice Variant Expression. HEK293 SMN2-luciferase splicing reporter, luminescence, 30-36 h. 210,000 compounds, 2.8% hits. Potency, µM (doses to about 46.1 µM), actives largely listed as activators; also: nearly all actives have a fitted effect of over 55% in size
#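 HEK293 cells carry an SMN2 minigene-luciferase reporter in which exon 7 inclusion puts luciferase in frame. Cells were seeded at 2000 cells/well, attached for 10-12 hours, then exposed to compounds for 30-36 hours at 37C before ONE-Glo luminescence.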
# ELG1 genotox: qHTS screen for small molecules that induce genotoxicity in human embryonic kidney (HEK293T) cells expressing luciferase-tagged ELG1; HEK293T ELG1-luciferase reporter, luminescence, 16 h; Potency, µM (doses to about 46 µM), most hits filed as activators; 330,000 compounds, 1.3% hits; AID 504466, 2011; also: nearly all actives have a fitted effect of over 60% in size
#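 Step 1: seed 2,000 HEK293T ELG1-luciferase cells per well. Step 2: add compound or DMSO, incubate 16 hr at 37 °C. Step 3: ONE-Glo, 30 min at room temperature, read luminescence.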
# Luc counter: Counterscreen for Luciferase (Kinase-Glo TM) Inhibition. Kinase-Glo luciferase, ATP luminescence, 8 min. Potency, µM (doses to about 38.3 µM), most hits filed as inhibitors. 200,000 compounds, 0.28% hits; also: nearly all actives have a fitted effect of over 60% in size
#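 Light output from Kinase-Glo luciferase with luciferin and 10 uM ATP in 50 mM imidazole pH 7.2, KCl, MgCl2, Tween 20, BSA; compound pin-delivered, 8-min ambient incubation, then luminescence read.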
# NPC1 promoter act: qHTS Assay for NPC1 Promoter Activators | Huh7 NPC1 promoter luciferase reporter, 24 h | Potency, µM (highest dose often 9.22 µM), usual class: activators | 320,000 compounds, 2.4% hits | AID 485313, 2010; also: nearly all actives have a fitted effect of over 60% in size
#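 Huh7 reporter cells (NPC1 promoter driving luciferase) are dosed with compound for 24 h at 37 °C, 5% CO2; luciferase detection reagent is then added and luminescence measured after 10 min at ambient temperature.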
# A number is an active result; - = inactive; ? = inconclusive; . = not tested or not shown; [ ] = dose if it differs, or a comment. Only some compounds are listed: those with a hit (about 7.3% of all), similar ones and a draw of the others. Calls follow the shape of the dose curve; as a rule, active = well fitted curve in the direction sought with a large enough effect; inconclusive = small, poorly fitted or top-dose-only effect, or another doubt; inactive = no such curve, though single readings can be large; an effect the other way counts as inactive or inconclusive.
SMILES,Rab9 prom act,FLuc modulator,SMN2 splice up,ELG1 genotox,Luc counter,NPC1 promoter act
COc1cc(OC)cc(C(=O)Nc2cc(NC(=O)c3ccco3)ccc2OC)c1,-,?,-,-,-,-
CCNC(=O)CC1C(=O)N(c2ccc(F)cc2)C(=O)N1Cc1ccc(OC)c(OC)c1 (stereo not drawn),.,-,-,.,.,.
O=C(Nc1ccc(F)cc1)c1cc2ccccc2o1,3.16µM,6.75µM,.,-,.,3.55µM
N[C@H](C(=O)O)[C@@H](O)c1cnc[nH]1,.,.,-[9.22 µM],.,-[7.66 µM],.
Cc1ccc(-n2cc(-c3ccccc3)[nH]c2=O)cc1F,3.2µM,?,25µM,?,-,3.2µM
O=C(/C(N=Nc1cccc(C(F)(F)F)c1)=C(/O)c1cccs1)C(F)(F)F,-,-,.,-,.,-
Oc1c(C(c2ccccc2)N2CCC3(CC2)OCCO3)sc2nc(-c3ccco3)nn12 (stereo not drawn),.,-,.,.,.,.
CCN1C(=C2C(=O)c3ccccc3C2=O)C=Cc2ccccc21,-,?,-,?,-,-
Cc1ccc(Cc2nc3ccccc3nc2SCC(=O)NCc2ccccc2Cl)cc1,.,-,.,.,.,.
O=C(Cn1c(SCCOc2ccccc2)nc2ccccc21)N1CCOCC1,.,-,.,.,.,.
COc1ccc(/C=N/NC(=O)c2ccc(-n3cnnn3)cc2)cc1,-,11µM,.,-,.,-
CC(C)CSc1nnc(-c2ccccc2)c(-c2ccccc2)n1,.,-,-,.,.,.
CCOC(=O)c1ccc(NC(=O)c2ccc(NS(C)(=O)=O)cc2)cc1,-,?,-,-,-,-
COc1cccc(/C=C/C(=O)c2cccc([N+](=O)[O-])c2)c1OC,-,11µM,-,?,-,-
CCCSc1nnc(NC(=O)c2ccco2)s1,?,?,11µM,?,-,-
Cc1csc(NC(=O)c2ccc(COc3ccccc3)o2)n1,?,16.9µM,.,-,.,1µM
O=[N+]([O-])c1ccc(Cl)c(S(=O)(=O)Nc2ccc(-c3ccc(N4CCOCC4)nn3)cc2)c1,-,15.1µM,.,-,.,-
Nc1nc(N)c2[nH]cnc2n1 (tested in a mixture with another compound),.,.,-[9.22 µM],.,-[7.66 µM],.
COc1ccc(-c2nc(NC3=NCCCCC3)sc2C)cc1,-,?,-,-,-,-
COc1ccc(-c2nc3sc(CCNC(=O)c4ccco4)c(C)n3n2)cc1,.,21µM,.,.,.,.
CCn1c(SCC(=O)c2ccc(O)c(O)c2)nnc1-c1ccccc1OC,-,-,-,-,-,-
CCCN(CCC)CCCNC(=O)c1cc2c(=O)oc3ccc(C)cc3c2s1,.,-,-,.,.,.
CCc1ccc2c(c1)C1(NN=C(c3ccc(C)cc3)S1)C(=O)N2 (stereo not drawn),-,27µM,-,?,-,-
O=c1c(-c2ccc(Cl)cc2)nc2cnc(N3CCNCC3)nc2n1Cc1ccc(F)cc1,.,.,-,.,-,.
Cc1nccc(-c2cc(-c3ccc(Cl)cc3Cl)no2)n1,1.1µM,2.4µM,.,?,.,1.4µM
SMILES,Rab9 prom act,FLuc modulator,SMN2 splice up,ELG1 genotox,Luc counter,NPC1 promoter act
CCOC(=O)c1ccc(NC(=O)Cn2cc(C(=O)c3ccc(Cl)cc3)c(=O)c3ccc(C)nc32)cc1,.,-,.,.,.,.
O=C(Nc1cccc(Cl)c1Cl)c1ccc2c(c1)N(Cc1cccc(Cl)c1)C(=O)c1ccccc1S2(=O)=O,.,-,.,.,.,.
CCOC(=O)c1cnn(-c2nc(-c3ccc(C)cc3)cs2)c1C(F)(F)F,-,-,-,-,-,-
Cc1cc2cc(CNC(=O)Nc3ccccc3)ccc2[nH]1,?,19µM,?,?,-,?
COc1cc(OC)cc(C(=O)Nc2ccc(NC(=O)c3ccco3)c(C)c2)c1,-,12µM,.,?,.,-
N#Cc1ccccc1Sc1ccccc1C(=O)Nc1ccc2ccccc2c1,-,-,-,-,-,-
CCN(CC)c1ccc(/C=N/N2CCOCC2)c(O)c1,3.5µM,13µM,8.9µM,?,-,?
Cc1ccc(C(=O)CC(=O)c2cc(Cl)ccc2O)cc1,-,17µM,-,15µM,-,-
Cc1[nH]c2ccccc2c1/C=N/NC(N)=S,-,?,.,-,.,-
O=S(=O)(c1ccccc1)N1CCC2(CCCN(Cc3ccncc3)C2)CC1,.,.,-,.,-,.
CCOC(=O)C1=C(O)c2ccccc2C(=O)/C1=C\c1ccc(C)cc1,-,6.75µM,-,-,-,-
COc1cccc(C(=O)Nc2ccccc2-c2nc(-c3ccc(C)cc3)no2)c1,.,-,.,.,.,.
Clc1ccc(NCc2cccnc2)cc1,-,-,.,-,.,-
COc1cccc(Cn2c(=O)c(-c3cccc(Cl)c3)nc3cncnc32)c1,.,.,-,.,-,.
COc1cc(/C=N/NS(=O)(=O)c2ccc3ccccc3c2)ccc1OCc1ccc(C(=O)O)cc1,2µM,0.338µM,.,?,.,0.631µM
NCCC[C@@H](CC(=O)N[C@@H]1CCNC[C@H]1C(=O)N[C@H](CC(=O)N[C@@H](CCC(=O)O)CC(=O)O)Cc1ccccc1)NC(=O)C[C@H](Cc1c[nH]c2ccccc12)NC(=O)[C@@H]1CNCC[C@H]1N,.,.,-,.,-,.
S=C(Nc1ccccc1)Nc1ccc(OCc2ccccc2)cc1,-,-,-,-,-,-
CC(C)(C)C(=O)NC(=S)Nc1cccc(C(=O)O)c1,0.79µM,19µM,.,?,-,2.8µM
CCOC(=O)c1sc(NC(=O)c2ccco2)nc1C,?,11µM,-,?,-,-
O=C(CCN1C(=O)S/C(=C/c2ccccc2)C1=O)Nc1ccc(C(=O)O)c(O)c1,-,2.4µM,.,-,.,-
C=Cc1ccc(Cn2c(C(=O)O)c(CNC3CCCCC3)c3ccc(OC)cc32)cc1,.,-,.,.,.,.
N#C/C(=N\Nc1ccc(Cl)cc1)C(=N)N1CCCCCC1,0.32µM,0.95µM,3.5µM,1.8µM,-,0.4µM
Cc1nn2c(-c3ccccc3)ccnc2c1-c1ccccc1,?,5.4µM,-,?,-,?
O=C(NCc1ccc(F)cc1)c1c2c(nc3ccccc13)CCC2,?,13µM,-,-,-,?
Cc1ccc(-n2c3c(cc(-c4nc(-c5ccc(Cl)cc5)cs4)c2=O)C(=O)CC(C)(C)C3)cc1C,.,-,-,.,.,.
CCN(CC)c1ccc(/C=N/N2CCN(Cc3ccccc3)CC2)c(O)c1,-,-,-[1.84 µM],-,-,-

# High-throughput results (PubChem)
